Among all 360,000 compounds or so, about 7,500 (2.1%) were called active. About 20% were inconclusive and are not listed. The sample holds actives, similar compounds and a random draw of the others, so the mix is not that of the screen. A number with no mark means an inactive call. The call rests on the fitted dose curve; in most records, active means well fitted inhibition curve with a large enough effect; inconclusive means small, poorly fitted or top-dose-only effect, or effect the other way; inactive means flat fitted curve, though single readings scatter.
Experiment: Nrf2 qHTS screen for inhibitors; further: nearly all actives have a fitted effect of over 60% in size
Settings: A549 ARE-Fluc reporter, luciferase luminescence, 18-24 h; series mostly up to 46 µM; activity change, negative = inhibition: at the top concentration
How it was run: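 In this cell-based qHTS, ARE-driven firefly luciferase in A549 cells reports Nrf2 activity; the luminescent signal after BugLite lysis is the measured value, with a prior CellTiter-Fluor read for cell health.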
On the % scale 0 is the no-effect control and ±100 the full control effect; potency means the concentration at half of the fitted maximal effect.

In order of rising “activity change, negative = inhibition” value:
1. COc1cccc(NC(=O)CSc2cc(=O)n(C)c3ccc(Cl)cc23)c1  -28%
2. Cc1ccc(CCNC(=O)c2nnc(Cc3cccc(F)c3)o2)cc1  -25.7%
3. Cc1nn(-c2ccc(F)cc2)c(Cl)c1/C=C(/CCC(=O)O)c1nc2ccccc2s1  -25%
4. COc1ccc(S(=O)(=O)Nc2cccc3c2O[C@H](CN(C)S(=O)(=O)c2ccc(OC)cc2)[C@@H](C)CN([C@H](C)CO)C3=O)cc1  -25%
5. COc1ccc(-c2ccc3ncnc(NCc4cccs4)c3c2)cc1OC  -24.9%
6. Cc1cc(C)cc(OCC(=O)Nc2ccc(N3CCOCC3)cc2N2CCOCC2)c1  -24.6%
7. CC(=O)c1ccc(OCC(O)CN2CCN(S(=O)(=O)c3cccc(Br)c3)CC2)cc1 (centres undefined)  -24.4%
8. CCOc1ccc2nc(NC(=O)c3cc([N+](=O)[O-])ccc3N3CCOCC3)sc2c1  -23.6%
9. CCOC(=O)C1=C(C)N(C[C@@H]2CC[C@@H](Cc3ccc(-c4ccccc4)cc3)O2)C(=O)NC1c1ccc([N+](=O)[O-])cc1 (some centres undefined)  -22.3%
10. O=S(=O)(Nc1ccc2nc(-c3cccc(Cl)c3)oc2c1)c1ccccc1  -21.7%
11. Cc1ccc(NC(=O)C(C)Sc2nnc(C3CC3)n2C2CC2)cc1S(=O)(=O)N1CCOCC1 (centres undefined)  -20.8%
12. Cc1ccc(NC2=C(c3ccc(C(F)(F)F)cc3)C(=O)c3ccccc32)cc1F  -20.5%
13. CCCSc1ncc(Cl)c(C(=O)Nc2sc3c(c2C(=O)NCCOC)CCCC3)n1  -19.9%
14. CCOC(=O)c1cc(NC(=O)c2ccc(F)cc2)c(=O)n2c1oc1ccccc12  -17.2%
15. COc1cccc(-n2cc(C(=O)NCc3cccc(Cl)c3)c3ccccc3c2=O)c1  -15.8%
16. NC(=O)C1CCN(C(=O)c2cc(S(=O)(=O)N3CCN(c4ccccc4)CC3)ccc2Cl)CC1  -14.7%
17. COc1ccc(CCNC(=O)CSc2nc3[nH]ncc3c(=O)n2-c2cccc(C(F)(F)F)c2)cc1OC  -14.3%
18. CC(C)OCCCNC(=O)c1cc(Sc2ccc(F)cc2)nc2ccccc12  -13.6%
19. Cc1ccc(F)cc1NC(=O)CCSc1nc(-c2ccco2)cc(C(F)(F)F)n1  -13.2%
20. O=C(Nn1c(-c2ccccc2)nc2ccccc2c1=O)c1ccc([N+](=O)[O-])cc1  -12.6%
21. COc1cccc(CNCCSc2nnnn2C)c1OCc1ccccc1Cl  -11.2%
22. O=C(c1cccs1)c1cn(CCOc2ccc(Cl)cc2)c2ccccc12  -11%
23. COc1ccccc1-c1cc2nc(C)c(CCC(=O)NC3CCCCC3)c(C)n2n1  -10.5%
24. CCc1ccc(CN(C)C(C)C(=O)Nc2ccc(S(=O)(=O)N3CCCC3)cc2)cc1 (centres undefined)  -9.67%
25. Cc1ccc2oc3c(c(=O)c2c1)C(c1ccc(O)cc1)N(Cc1ccc2c(c1)OCO2)C3=O (centres undefined)  -8.81%
26. COc1ccc(C(=O)CSc2nnnn2C)c(OC)c1  -8.69%
27. CC(C)[C@@H](C(=O)OCC(=O)c1ccc2c(c1)NC(=O)CO2)N1C(=O)c2ccccc2C1=O  -8%
28. CCc1ccc(C2C(C(=O)Nc3ccccc3)=C(C)Nc3c(C(=O)Nc4ccc(C)cc4)cnn32)cc1 (centres undefined)  -7.44%
29. COc1ccc(C(=O)OCC(=O)N2CC(=O)Nc3ccccc32)cc1Br  -7.14%
30. O=C(CCn1ccc2cc(S(=O)(=O)N3CCCC3)ccc21)NCc1cccc(Cl)c1  -6.98%
31. COCCNC(=O)CSc1nc(-c2ccccc2)[nH]c1-c1ccc(C)cc1  -5.73%
32. O=C(c1ccco1)N(Cc1cccs1)c1ccc(O)cc1  -5.51%
33. CC(=O)c1cccc(NC(=O)COc2ccc(S(=O)(=O)N3CCOCC3)cc2)c1  -4.98%
34. O=c1c2c(-c3ccccc3)ccnc2[nH]n1-c1ccccc1  -2.93%
35. CCN(CC)S(=O)(=O)c1ccc(N(C)CCc2ccc(OC)c(OC)c2)nc1  -2.74%
36. CC(=O)c1cccc(S(=O)(=O)N2CCC(n3nnc4cc(F)ccc43)CC2)c1  -2.65%
37. CCN(CC)S(=O)(=O)c1ccc(NC(=O)c2cnc(C)cn2)cc1  -2.49%
38. COc1ccccc1-c1ccnc2[nH]n(-c3ccccc3)c(=O)c12  -1.14%
39. COc1cc(OC)cc(-c2nc3nc(C)c(CCC(=O)Nc4ccccc4)c(C)n3n2)c1  -0.881%
40. COc1ccc(-n2c(C)cc(C(=O)COC(=O)c3cc(OC)c(OC)cc3NC(=O)c3cccs3)c2C)cc1  -0.74%
41. COC(=O)c1cccc(N2C(=O)C3C4C=CC(CC4)C3C2=O)c1 (centres undefined)  0.177%
42. COc1ccc2[nH]c3nc(SCC(=O)NC4CC4)nnc3c2c1  0.184%
43. CC(NS(=O)(=O)c1ccc(Cl)cc1)C(=O)Nc1ccc2c(c1)OCCO2 (centres undefined)  0.41%
44. COc1cc(OC)c(C(=O)OCC(=O)N2CC(=O)Nc3ccccc32)cc1OC  0.599%
45. COc1cc(OC)c(OC)cc1/C=N/Nc1ncnc2c1[nH]c1ccc(C)cc12  1.21%
46. CC(C)(c1ccccc1)c1ccc(OCCN)cc1  1.37%
47. COc1ccc(-n2nnnc2SCC(=O)NCc2cccs2)cc1  1.52%
48. Cc1ccc(OC(=O)CSc2nnc(-c3cccs3)o2)cc1  1.89%
49. Cc1ccc(CSc2nc3[nH]ncc3c(=O)[nH]2)cc1  2.03%
50. Oc1ccc(-n2nnnc2SCc2c(F)cccc2Cl)cc1  2.72%
51. O=C(CCC(=O)c1ccccc1)NCc1cccc(C(F)(F)F)c1  3.64%
52. O=C(Nc1ccc(NC(=O)c2ccc3c(c2)OCO3)cc1)c1cccc(Cl)c1  3.66%
53. CN1CCC(N(C)C(=O)c2ccc(Cl)c(S(=O)(=O)Nc3ccc(Cl)cc3)c2)CC1  3.83%
54. CCOc1ccc2[nH]c3nc(SCC(=O)NC4CCCC4)nnc3c2c1  3.92%
55. CCC(=O)NC(Nc1nc2ccc(C)cc2s1)(C(=O)OC)C(F)(F)F (centres undefined)  4.39%
56. O=C(Cn1cnc2c(OCc3ccccc3)ncnc21)NCc1nc2ccccc2[nH]1  4.45%
57. COc1cccc(C2c3c(ncn(-c4cccc(Br)c4)c3=N)Oc3ccc4ccccc4c32)c1 (centres undefined)  5.52%
58. Cc1cc(NC(=O)CSc2nnnn2-c2ccc(F)cc2)no1  6.18%
59. O=C(Nc1ccccc1C(=O)Nc1ccncc1)c1ccc([N+](=O)[O-])cc1  6.83%
60. CN1CCN(S(=O)(=O)c2cccc(C(=O)O)c2)CC1  8.01%
61. CCOC(=O)C1CCN(c2ncnc3c2c(-c2ccccc2)cn3-c2ccc(C)cc2)CC1  8.13%
62. CC(=O)c1ccc(NC(=O)CSc2nc3ccccc3c(=O)n2CCCN2CCOCC2)cc1  8.57%
63. CC(C)c1ccc(S(=O)(=O)Nc2ccc(O)c(Sc3nc4ccccc4s3)c2)cc1  9.38%
64. O=C(CSc1nnc(-c2ccccc2F)o1)Nc1cccc(C(F)(F)F)c1  9.58%
65. CC1C=CCC2C(=O)N(c3cccc(C(=O)N4CCCCCC4)c3)C(=O)C12 (centres undefined)  10.5%
66. C#CCOCCOCCOCCNc1nc(N2CCN(C(=O)[C@H](CO)n3cc([C@@H](N)C(C)C)nn3)CC2)nc(N2CCN(C(=O)[C@H](CCC(=O)O)n3cc([C@@H](N)[C@H](C)CC)nn3)CC2)n1  10.7%
67. O=C(NCc1nnc(C(=O)Nc2ccc(C(F)(F)F)cc2Cl)o1)c1ccccc1  13.5%
68. CCOc1ccccc1NC(=O)c1ccc2c(c1)CCN2S(=O)(=O)c1ccc(C)cc1  14.1%
69. COc1cccc(Oc2ccc(N)cc2)c1  14.4%
70. CCOC(=O)c1ccc(CSc2nnc3cc(C)c4ccccc4n23)cc1  15%
71. Oc1ccccc1-c1nc2ccc(Cl)cn2c1Nc1ccc2c(c1)OCCO2  18.1%
72. COc1ccc(C)cc1Nc1nc2ccccc2c2nnc(C)n12  18.3%
73. Cc1ccc(N2CC(c3nnc(Cc4ccccc4Cl)o3)CC2=O)cc1 (centres undefined)  18.7%
74. COc1ccc(-c2nc(=N)sn2-c2ccccc2)cc1  24%
75. CCOC(=O)c1cccc(NC(=O)C(Cc2ccccc2)NS(=O)(=O)c2cccc3nsnc23)c1 (centres undefined)  24.3%

In the case of `COc1ccc(CSc2nnnn2-c2ccc(O)cc2)cc1F`, the Potency is reported as 14.6 µM (active).
For `COc1ccc(-n2nnnc2SCC(=O)c2ccc(OC)c(OC)c2)cc1`, the Potency was 16.4 µM (active).
With `COc1ccc(Cl)cc1-n1c(C)cc(C(=O)OCC(=O)N2CC(=O)Nc3ccccc32)c1C` the Potency was 18.4 µM (active).
With `Cc1ccc(OCCNC(=O)c2cccc(S(=O)(=O)N3CCN(Cc4ccccc4)CC3)c2)cc1` the Potency was 11.6 µM (active).
For `CC(C)(C)c1ccc(Oc2ccc(N)cc2)cc1`, the Potency was 4.11 µM (active).
In the case of `O=C(Nc1cccc(S(=O)(=O)Nc2ccc(Cl)cc2)c1)c1ccc2c(c1)OCCO2`, the Potency is reported as 10.3 µM (active).
In the case of `CCN(CC)S(=O)(=O)c1ccc(N(C)Cc2ccc(C(F)(F)F)cc2)nc1`, the Potency is reported as 18.4 µM (active).
With `O=C(CSc1nnc2c(n1)[nH]c1ccccc12)NC1CCCCC1` the Potency was 3.66 µM (active).
With `O=C(CCC(=O)N1CCN(S(=O)(=O)c2ccc(Cl)cc2)CC1)NCc1cccc(C(F)(F)F)c1` the Potency was 8.2 µM (active).
With `O=C(Nc1cc(-c2ccccc2)nn1-c1ccccc1F)c1ccc([N+](=O)[O-])cc1` the Potency was 20.6 µM (active).
In the case of `CC(C)OCCCNc1ncnc2c1[nH]c1ccc(F)cc12`, the Potency is reported as 4.11 µM (active).
For `Cc1cccc(N2CCN(C(=O)c3cccc(N4C(=O)C5C6C=CC(C6)C5C4=O)c3)CC2)c1C` (centres undefined), the Potency was 18.4 µM (active).
For `COc1ccccc1-c1cc2nc(C)c(CCC(=O)O)c(C)n2n1`, the Potency was 3.66 µM (active).
In the case of `CCc1ccc(-n2c(SCc3cc(=O)n4cc(Br)ccc4n3)nc3[nH]ncc3c2=O)cc1`, the Potency is reported as 16.4 µM (active).
In the case of `CC(=O)c1cccc(Nc2ccc3cc(S(=O)(=O)N4CCC(C)CC4)ccc3n2)c1`, the Potency is reported as 20.6 µM (active).
With `O=C(NC(Nc1nc2ccc([N+](=O)[O-])cc2s1)(C(F)(F)F)C(F)(F)F)c1ccccc1` the Potency was 2.59 µM (active).
In the case of `O=c1[nH]cnc2c1c(-c1ccccc1)cn2-c1ccc(F)cc1`, the Potency is reported as 25.9 µM (active).
With `COc1ccc(-n2c(C)cc(C(=O)CSc3nnc(-c4cccs4)o3)c2C)cc1` the Potency was 18.4 µM (active).

In the case of `CCCCOc1ccc(C(=O)N2CC(=O)Nc3ccc(Br)cc3C2c2ccc(F)cc2)cc1` (centres undefined), the activity change, negative = inhibition is reported as -25.1% [at 9.27 µM].
